Data as given in ChEMBL document CHEMBL1157539, “Thousands of chemical starting points for antimalarial lead identification” (Nature, 2010).
Fewer than 10 of roughly 13,000 compounds showed an effect of 50% or more. A selection follows.

test system: Plasmodium falciparum; experiment: GSK_TCMDC: Inhibition of Plasmodium falciparum 3D7 LDH activity, using an LDH reporter assay. Test compounds present at 2uM; assay type: functional, organism-based

inhibition, 8%:
Cc1cccc2nc(-c3ccc(-c4ccc(NC(=O)C(=O)c5cccn5C)cc4)cc3)[nH]c12

inhibition, 0%:
C=CCn1c(=N)c(C(=O)NCc2ccc(F)cc2)cc2c(=O)n3cccc(C)c3nc21
CC(C)(Oc1ccc(Cl)cc1)C(=O)NCCC1CCN(CCCCCNC(=O)/C=C/c2ccc(Cl)c(Cl)c2)CC1
OC(CNCCCCCCNCC(O)c1ccc(Cl)c(Cl)c1)c1ccc(Cl)c(Cl)c1 (stereo unspecified)
FC(F)(F)c1cccc(Nc2nc3nonc3nc2NC2C3CC4CC(C3)CC2C4)c1 (stereo unspecified)
COc1ccc2nccc([C@@H](O)CN3CCC(NCc4cc5cccc(O)c5[nH]4)CC3)c2c1
Fc1ccc2[nH]c(-c3cccc(-c4cccc(CN5CCN(c6cnccn6)CC5)c4)c3)nc2c1
O=C(Cc1ccccc1)NC(c1ccc(Cl)cc1)c1ccc2cccnc2c1O (stereo unspecified)
Cc1noc(C)c1-c1ccc2c(Nc3ccccc3C(C)(C)C)c(C(=O)NCc3ccccc3)cnc2c1
Cc1cccc2nc(-c3ccc(-c4cccc(NC(=O)c5cncn5C)c4)s3)[nH]c12
CC(C)CNCc1cccc(-c2cccc(CN(CCCN3CCN(C)CC3)C(=O)CCC3CCCC3)c2)c1
Cc1cc(NC2CCN(CC3CCCCC3)C2)nc(Nc2ccc(Cl)cc2)n1 (stereo unspecified)
CC(=O)Nc1ccc(OCCCCN(Cc2ccccc2C(F)(F)F)c2ccc(C#N)c(C(F)(F)F)c2)c(Cl)c1
COc1ccc(-c2cccc(NC(=O)c3ccc(Cl)cc3)c2)cc1CN1CCNCC1
COc1ccc2c(NN=Cc3ccc(F)cc3)ccnc2c1
COc1ccc(C=NN=c2cc(C)[nH]c3ccccc23)cc1OC
CCn1c(-c2nonc2N)nc2c(-c3ccccc3)ncc(OCCCCNCCc3ncc[nH]3)c21
CCc1c[nH]c2c(N3CCCS3(=O)=O)cc(C(=O)N[C@@H](Cc3ccccc3)[C@H](O)CNC(C)(C)CCCC(C)C)cc12
COc1ccc(C2CCC(NCCCCNC(=O)c3ccc(NC(=O)c4ccc(Cl)cc4)cc3)CC2)cc1 (stereo unspecified)
Cc1c(-c2ccc(C(=O)NC3CC(C)(C)NC(C)(C)C3)cc2)[nH]c2cc(Cl)c(Cl)cc12
O=C(Nc1cccc(F)c1)c1ccc(C(=O)NC2CCN(CC3CCCCC3)CC2)cc1
CC(C)NCc1ccc(-c2ccc(NC(=O)c3ccc(C#N)cc3)cc2)cc1
O=C(Nc1nc(-c2ccccn2)cc2ccccc12)c1cccc(Cl)c1
CC1(C)N=C(N)N=C(N)N1c1ccc(Cl)c(Cl)c1
Cc1cc(=NN=Cc2ccccc2Cl)c2ccc(F)cc2[nH]1
Cc1cc(CNCCCCCCCNCc2ccc(-c3ccccc3)cc2)ccc1O
Cc1cc(=NN=Cc2ccc(F)cc2)c2ccc(C(F)(F)F)cc2[nH]1
COc1cc(C=NN=c2cc(C)[nH]c3ccccc23)cc(OC)c1OC
CCCCN1CCN(CCCNc2c3ccccc3nc3ccccc23)CC1
CON=Cc1ccn(-c2ccc(O)c3c2C[C@H]2C[C@H]4[C@H](N(C)C)C(O)=C(C(N)=O)C(=O)[C@@]4(O)C(O)=C2C3=O)c1
CN(C)Cc1ccc(-c2ccc3c(Nc4ccc(Cl)cc4F)ccnc3c2)o1
CN(C)c1ccc(-c2nc3cc(N)ccc3[nH]2)cc1
Cc1cc(O)c(-c2cccc(Oc3ccc(Cl)cc3)c2)c(C)n1
FC(F)(F)COc1ccc2ccccc2c1CCNCCCCNCCc1c(OCC(F)(F)F)ccc2ccccc12
Cc1c2ccc(N(C)c3ccnc(Nc4ccc5c(c4)nc(NC(C)C)n5C)n3)cc2nn1C
O=C(C=Cc1ccc(Cl)c(Cl)c1)NCCCCCN1CCC(CCNC(=O)/C=C/c2ccccc2)CC1
CCN(CC)CCN(Cc1ccc(-c2ccc(C(F)(F)F)cc2)cc1)C(=O)Cn1c(CCc2ccc(F)cc2)nc(=O)c2ccccc21
Cn1cccc1C(=O)C(=O)Nc1cccc(-c2ccc(-c3nc4cc(C(F)(F)F)ccc4[nH]3)cc2)c1

inhibition, 5%:
COc1ccc(CNCc2ccc(F)cc2)cc1-c1ccc(OC)c(S(=O)(=O)NCCN2CCCC2)c1
COc1ccc2c(N/N=C/c3cccc([N+](=O)[O-])c3)ccnc2c1
CCOc1cc[nH]c(=O)n1

inhibition, 3%:
COc1ccc(-c2ccc(NC(=O)c3ccccc3)cc2)cc1CN1CCCN(C)CC1
NC(=O)C1CCN(Cc2cccc(-c3cccc(-c4nc5cc(F)ccc5[nH]4)c3)c2)CC1
CCN(CC)CCN(Cc1ccc(-c2ccc(C(F)(F)F)cc2)cc1)C(=O)Cn1c(CCc2cccc(F)c2F)nc(=O)c2ccc(F)cc21
O=C(CNC(=O)c1ccc(O)cc1)Nc1ccc(-c2cccc(-c3nc4cc(C(F)(F)F)ccc4[nH]3)c2)cc1

inhibition, 6%:
COC(=O)c1cccc(CNCc2ccc(-c3cccc(-c4nc5cc(C(F)(F)F)ccc5[nH]4)c3)cc2)c1

inhibition, 4%:
CC(C)(C)c1ccc(CNC(=O)c2ccc(CNC3CCC(N)CC3)s2)cc1 (stereo unspecified)
O=C(NCCCCN1CCC(c2ccc3c(c2OCCO)CCCC3)CC1)c1ccc2oc(-c3ccc(C(F)(F)F)cc3)cc2c1

inhibition, 2%:
C[C@H]1CN(Cc2cccc(-c3cc(CNC(=O)c4cccc(CC5CCN(C)CC5)c4)ccc3F)c2)CCN1C
Nc1c(I)cc(C(=O)Nc2ccc3nc4c(c(N)c3c2)CCCC4)cc1I
Cc1noc(C)c1-c1ccc2c(Nc3cccc4c3-c3ccccc3C4=O)c(C(=O)NCc3ccccc3I)cnc2c1
FC(F)(F)c1ccc2[nH]c(-c3ccc(-c4cccc(CN5CCN(c6ccncc6)CC5)c4)cc3)nc2c1

inhibition, 7%:
COc1ccc2nccc(N3CCC(CCNCc4cc5c(cn4)OCCO5)CC3)c2n1

inhibition, 1%:
O=C(NCCc1ccccc1)N(Cc1ccccc1-c1ccc(CNC2CCCC2)cc1)C1CCN(Cc2ccccc2)CC1
COc1ccc(CNC(=O)Nc2cccc(-c3csc(NC(=N)N)n3)c2)cc1
CC(=O)Nc1ccc(C(=O)Nc2cccc(-c3cccc(-c4nc5cc(F)ccc5[nH]4)c3)c2)cn1
